Measurements: PubChem BioAssay AID463173 (ICCB-Longwood Screening Facility, Harvard Medical School, 2010)
In all, about 52,000 compounds went through this assay and about 4,300 (8.3%) were called active. The full list was thinned out, with actives kept by preference. Values without a mark were called inactive. Cut-off read from the data, not from the text of the source: active = survival mostly below about 52% (no sharp cut-off); inactive = mostly above about 56%.

These compounds were tested on DeltatarO mutant (assay: growth inhibition of S. aureus wild type versus tarO mutant, primary screen, teichoic acid synthesis inhibitors, RN4220, OD600 (AID 463173)). Details: OD600, 18 h, active compounds read low, screened at 18.75 µg/mL (by protocol).

Structure (SMILES) | survival
COc1ccc(C(=O)c2sc(Nc3cc(Cl)ccc3C)nc2N)cc1OC | 131%
O=C1CCCc2cc(S(=O)(=O)N3CCCC(C(=O)Nc4ccc(F)c(Cl)c4)C3)ccc2N1 (stereo not given) | 70%
COc1ccc(CNC(=O)c2cc3c(=O)n(Cc4ccc(OC)cc4)ccc3nc2C)cc1 | 66%
Cc1ccc(S(=O)(=O)N(CC(=O)NCCSc2ccc(Cl)cc2)c2ccccc2C)cc1 | 58%
Cc1ccccc1NC(=O)Nc1nnc(N2CCCCCC2)s1 | 94%
COc1ccc(C)cc1-n1nnc(C(=O)Nc2cccc(SC)c2)c1C | 86%
COc1ccccc1CNC(=O)c1ccc2c(c1)N(Cc1cc(C)ccc1C)C(=O)c1ccccc1S2 | 68%
Cc1ccc(NC(=O)C2CCCN(S(=O)(=O)c3ccc(F)cc3)C2)cc1 (stereo not given) | 65%
CC(=O)NCCNC(=O)c1ccc2c(=O)n(CCc3ccccc3)c(=O)[nH]c2c1 | 83%
CCN(CC)c1ccc(-n2nc3cc(C)c(NC(=O)c4ccccc4C)cc3n2)c(C)c1 | 73%
COc1ccc(S(=O)(=O)c2cc3cc(OC)ccc3oc2=O)cc1 | 99%
COc1ccc(NC(=O)C2CCCN(C(=O)c3cnn(-c4ccccc4)c3-n3cccc3)C2)cc1 (stereo not given) | 70%
Cc1cccc(CCNc2ncnc3onc(-c4ccc(Cl)cc4)c23)c1 | 33% (active)
COc1ccc(-c2nc3nc(C)cc(N4CCN(c5cccc(C(F)(F)F)c5)CC4)n3n2)cc1 | 45%
COc1ccc(CC2C(=O)Nc3ccc(Br)cc32)cc1OC (stereo not given) | 82%
CCCc1cc(N2CCN(c3ccccc3F)CC2)n2cnnc2n1 | 75%
COc1ccc(CCNc2nc3cc(OC)c(OC)cc3c3nc(-c4ccccc4)nn23)cc1OC | 93%
CCNc1nc2ccccc2s1 | 72%
COc1ccc(Cl)cc1NC(=O)Cn1ncc2c3ccccc3n(Cc3ccccc3)c2c1=O | 125%
Cn1cnc(S(=O)(=O)N2CCC(C(=O)N3CCN(c4ccc(Cl)cc4)CC3)CC2)c1 | 37% (active)
CCC(=O)N1CCc2cc(OC)c(OC)cc2C1COc1ccc2c(C)cc(=O)oc2c1 (stereo not given) | 136%
CC(=O)Nc1nonc1-c1nnc(SCC(=O)Nc2cc(C)ccc2C)n1-c1ccccc1 | 104%
Cc1c(Cl)cccc1-n1ncc(C(=O)NC2CCCCC2)c1C1CCN(C(=O)OC(C)(C)C)CC1 | 94%

Structure (SMILES) | survival
CCOc1ccccc1NC(=O)CSc1ncc2c(n1)-c1ccccc1N(CC)S2(=O)=O | 92%
Cc1ccc2cccc(NC(=O)c3cccc4c(Cl)cccc34)c2n1 | 63%
Cc1ccc(-n2nc(CO)c(C(=O)NC(C)CCCc3ccccc3)n2)cc1C (stereo not given) | 94%
CCC(NC(C)=O)c1ccccc1 (stereo not given) | 71%
Cc1ccc(CSc2ncccc2C(=O)O)cc1 | 87%
COc1ccc(/C=C/c2nc(C#N)c(N3CCCCCC3)o2)cc1OC | 45% (active)
COc1ccc(NC(=O)c2cn(CC(C)C)c(=O)c3cc(OC)c(OC)cc23)cc1Cl | 50%
Cc1ccc(NC(=O)CSc2nncn3c2cc2sccc23)cc1F | 61%
CCn1c(SCC(=O)c2ccc(Br)cc2)nnc1-c1ccncc1 | 99%
CCOC(=O)CSc1nc2c([nH]c3ccccc32)c(=O)n1-c1ccc(OCC)cc1 | 99%
COc1ccc(CCn2c(=O)c3cccnc3n(CC(=O)Nc3c(C)cc(C)cc3C)c2=O)cc1OC | 90%
Cc1ccc(SCC(=O)Nc2ccc3oc(-c4ccccc4F)nc3c2)cc1 | 57% (active)
CCOc1ccccc1CNC(=O)C1CCN(c2nc3ccccc3nc2C(F)(F)F)CC1 | 69%
Cc1ccc(Cc2nc3ccccc3nc2SCC(=O)NCCC(C)C)cc1 | 112%
Cc1ccc2nc(N3CCN(c4cccc(C)c4C)CC3)c3nnnn3c2c1 | 81%
CCOC(=O)c1noc2ncnc(N3CCN(c4cccc(Cl)c4)CC3)c12 | 83%
CC(C)CCOc1ccccc1Cn1c(=O)sc2ccccc21 | 3% (active)
Cc1ccc(C)c(Cn2c(C3CC(=O)N(c4ccccc4C)C3)nc3ccccc32)c1 (stereo not given) | 80%
Cc1ccc(NC(=O)CSc2nc3ccccc3nc2Cc2ccccc2)c(Cl)c1 | 99%
Cc1ccc(CNC(=O)c2nc(SCc3ccc(F)cc3)ncc2Cl)cc1 | 71%
COc1ccccc1CCNC(=O)c1cccn1-c1nnc(N2CCCC2)s1 | 93%
CCOc1ccc(CCNC(=O)CSCc2nc(-c3cccc(C)c3)oc2C)cc1OCC | 82%
Cc1nnc(SCc2ccc(Cl)cc2Cl)o1 | 80%

Structure (SMILES) | survival
Cc1ccc(Nc2c(-c3ccc(O)cc3)nc3cccc(C)n23)cc1 | 84%
CCOc1ccc2[nH]c(=O)c(CN(Cc3ccccc3)C(=O)N3CCOCC3)cc2c1 | 105%
Cc1ccc(-c2nc3cc(C(C)C)ccc3o2)cc1NC(=O)c1cccs1 | 57%
N#Cc1ccc(C(=O)Nc2ccc(Cl)c(-c3nc4cc(Cl)ccc4o3)c2)c(F)c1 | 28% (active)
CC(C)CN(CCNC(=O)c1cc(=O)[nH]c2ccc(S(=O)(=O)N3CCCCCC3)cc12)CC(C)C | 86%
C=CCNc1nc(-c2ccccc2)cs1 | 97%
Cn1c(=O)c2c([nH]c(=O)n2Cc2ccc(Cl)cc2Cl)n(C)c1=O | 42% (active)
Cc1cccc(NC(=O)c2ccc(N(Cc3ccccc3)S(C)(=O)=O)cc2)c1 | 48% (active)
O=C(c1ccccc1Br)N(Cc1ccco1)Cc1ccco1 | 45% (active)
CCC(C)(C)n1nnnc1CN(Cc1ccc(Cl)cc1)CC1CCCO1 (stereo not given) | 76%
O=C(Nc1ccc(C(=O)OCc2cc(=O)n3c4c(sc3n2)CCCC4)cc1)c1ccc(Cl)cc1 | 92%
CC(Oc1ccc(F)cc1)C(=O)NCC1(N(C)C)CCCCC1 (stereo not given) | 83%
Cc1ccc(NC(=O)N2CC3CCCN3c3ccccc32)cc1Cl (stereo not given) | 62%
Cn1c(=O)c2c(-c3ccccc3)n3c(c2n(C)c1=O)C(c1cc(Cl)ccc1O)Nc1ccccc1-3 (stereo not given) | 1% (active)
CC(=O)NNc1ncnc2c1cnn2-c1ccccc1 | 46% (active)
COc1ccc(C(=O)NCC(c2cccnc2)N2CCc3ccccc32)cc1 (stereo not given) | 46% (active)
COc1cccc(NC(=O)Cn2c(=O)oc3cc(S(=O)(=O)N4CCCCC4)ccc32)c1 | 112%
Cc1cccc(NC(=O)CSc2cn(CC(=O)N3CCOCC3)c3ccccc23)c1 | 82%
O=C(NCCn1cc(SCc2ccc(C(F)(F)F)cc2)c2ccccc21)c1ccccc1F | 36% (active)
CCCn1c(NCc2ccccc2F)nc2ccccc21 | 90%
CS(=O)(=O)N1CCC(c2nc3c(nnn3Cc3ccc(F)cc3)c(=O)[nH]2)CC1 | 102%
Cc1ccc(Cn2c(Cc3ccccc3)nc3ccccc32)cc1 | -1% (active)
O=C1C=CC(=O)C(c2ccc(Cl)cc2)=C1 | 66%

Structure (SMILES) | survival
Cc1noc2ncnc(N3CCCC(C(=O)Nc4cccc(C(F)(F)F)c4)C3)c12 (stereo not given) | 93%
O=C(O)c1ccccc1C(=O)Nc1cccnc1 | 89%
CCOC(=O)c1c(C)oc2nc(C)nc(Nc3ccc(CC)cc3)c12 | 115%
COC(=O)N1N=C(c2ccccc2)CC1(O)C(F)(F)F (stereo not given) | 85%
CCC(=O)C1=C(c2cccc([N+](=O)[O-])c2)N(C(=O)CC)n2c(nnc2C2CCCCC2)S1 | 91%
Cc1cc(C)cc(N(CC(=O)Nc2c(C)cc(C)cc2C)S(=O)(=O)c2c(C)nn(C)c2C)c1 | -5% (active)
COc1ccc(-c2nnc(SCc3cccc(Cl)c3)o2)cc1 | 22% (active)
CCc1ccc(CNC(=O)CCCn2ccc3cc(S(=O)(=O)N4CCCC4)ccc32)cc1 | 91%
COc1cccc(/C=C(\C#N)c2nc3ccc(C)cc3[nH]2)c1 | 46%
CCCc1cnc2c(c1SCC(=O)Nc1ccc([N+](=O)[O-])cc1)c(=O)n(C)c(=O)n2C | 66%
Cc1cccc(NC(=O)CCCn2c(C)c3cnn(-c4ccccc4)c(=O)c3c2C)c1C | 71%
Cc1nnsc1C(=O)Oc1ccc(C#N)cc1 | 89%
CCCc1oc2ccc(NS(=O)(=O)c3ccc(OCC)cc3)cc2c1C(=O)OCC | 65%
CCOc1ccc(-n2cc(-c3ccccc3)c3c(N4CCC(C)CC4)ncnc32)cc1 | 90%
Cc1ccc(NC(=O)Nc2cn(CC(C)C)c(=O)c3ccccc23)cc1N(C)C | 78%
CCCCCC[N+]1(CCO)CCOCC1 | 81%
COc1ccc(C(=O)Nc2ccc3nc(SCc4ccc(C)cc4)sc3c2)cc1 | 88%
O=C(CC1(O)C(=O)N(CCc2ccccc2)c2ccc(Br)cc21)c1ccc(F)cc1 (stereo not given) | 55%
COc1cccc(NC(=O)c2sc3nc(C)c(C(=O)Nc4ccc(C)cc4C)c(-c4ccc(C)o4)c3c2N)c1 | 39% (active)
Cc1ccccc1NC(=O)C(C)Sc1nnc(-c2ccccc2C)o1 (stereo not given) | 74%
Cc1c(-c2ccccc2)nc2c(Cl)cccc2c1C(=O)OCC(=O)c1ccc(F)cc1 | 75%
